The record followed here is PubChem BioAssay (NCI).

Compounds without any hit were thinned out: in the full panel of roughly 83,000, 20% have a hit.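 Values shown are percent growth following 48 h exposure of cells in 96-well plates to a single concentration of compound; below 10 was considered active.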 A number with no mark means an inactive call. Active and inactive are the calls of the source.

Some test systems named below: NCI-H23 lung; NCI-H226 lung; NCI-H322M lung; HOP-62 NSCLC; NCI-H460 lung; HOP-92 NSCLC; NCI-H522 lung; A549/ATCC NSCLC; 786-0 renal; COLO 205 colon; DU-145 prostate; K-562 leukemia; MALME-3M melanoma; MDA-MB-231 breast; RXF 393 renal; SF-268 CNS; SF-295 CNS; SF-539 CNS; UACC-257 melanoma; M14 melanoma.
Test in all cases: NCI-60 one-dose screen, 48 h (100 = growth as untreated, 0 = no growth, -100 = all killed)
What all share (settings): 10 µM unless noted

Regarding `Cc1cc(=O)oc2cc(OC(=O)N3CCN(C)CC3)ccc12`, the growth is 99.6% in the test with NCI-H23 lung; 101% with NCI-H226 lung; 105% in the test with NCI-H322M lung; 104% with HOP-62 NSCLC; 107% in the test on NCI-H460 lung; 103% in the test on HOP-92 NSCLC. Further, the growth with NCI-H522 lung was 98.9%; in the test with A549/ATCC NSCLC, 103%; with 786-0 renal it was 108%; in the test on COLO 205 colon, 116%; in the test with DU-145 prostate it was 110%; with K-562 leukemia it was 90.3%. The growth with MALME-3M melanoma was 103%; in the test with MDA-MB-231 breast, 104%; in the test with RXF 393 renal, 121%; in the test with SF-268 CNS, 101%; in the test on SF-295 CNS, 104%; in the test on SF-539 CNS, 96.3%. Besides, the values for the growth with UACC-257 melanoma and in the test on M14 melanoma were 106% and 95.5%, respectively.
Regarding `COc1ccc(C(=O)COC(=O)[C@H](C[Se][Se]C[C@H](NC(=O)c2ccc(Br)cc2F)C(=O)OCC(=O)c2ccc(OC)cc2)NC(=O)c2ccc(Br)cc2F)cc1`, the growth in the test with NCI-H23 lung is -50.3% (active); in the test on NCI-H226 lung, -69.5% (active); in the test with NCI-H322M lung it was 0.597% (active); with HOP-62 NSCLC it was -72.4% (active); with NCI-H460 lung, -36.6% (active); in the test with HOP-92 NSCLC it was -27.9% (active). The growth with NCI-H522 lung was -69.5% (active); with A549/ATCC NSCLC it was -3.84% (active); with 786-0 renal, -95.8% (active); in the test with COLO 205 colon, -45.6% (active); with DU-145 prostate, -70.6% (active); in the test with K-562 leukemia, 9.64% (active). In addition, the growth was -45.9% (active) in the test on MALME-3M melanoma; -57.5% (active) in the test on MDA-MB-231 breast; -90.5% (active) in the test with RXF 393 renal; -54.3% (active) in the test on SF-268 CNS; -31.7% (active) with SF-295 CNS; -93.9% (active) in the test with SF-539 CNS. For the same compound, the growth is -43.8% (active) with UACC-257 melanoma and -73.9% (active) in the test with M14 melanoma.
Regarding `COc1cc(C(=O)/C=C/c2c(Cl)nc3sccn23)cc(OC)c1OC`, the growth in the test on NCI-H23 lung is 91.8%; in the test with NCI-H226 lung, 92%; in the test on NCI-H322M lung it was 77.3%; in the test with HOP-62 NSCLC, 83.3%; in the test on NCI-H460 lung, 87.1%; in the test with HOP-92 NSCLC it was 57.3%. Besides, the growth in the test on NCI-H522 lung was 61.8%; in the test with A549/ATCC NSCLC, 83%; with 786-0 renal, 91.6%; in the test on COLO 205 colon, 104%; in the test on DU-145 prostate, 83.8%; with K-562 leukemia it was 37.6%. For the same compound, the growth in the test on MALME-3M melanoma was 91.9%; in the test on MDA-MB-231 breast, 77.2%; with RXF 393 renal, 79.5%; in the test with SF-268 CNS, 77.8%; in the test with SF-295 CNS, 112%; in the test with SF-539 CNS it was 86.5%. The values for the growth in the test with UACC-257 melanoma and in the test on M14 melanoma were 71.3% and 79.4%, respectively.
On to `O=C(Oc1cccc2ccccc12)Oc1cccc2ccccc12`, for which the growth in the test with NCI-H23 lung was 90.9%; in the test with NCI-H226 lung, 98.5%; with NCI-H322M lung, 104%; with HOP-62 NSCLC, 96.1%; in the test on NCI-H460 lung, 110%; with HOP-92 NSCLC, 62.8%. The growth in the test on NCI-H522 lung is 93.8%; with A549/ATCC NSCLC, 107%; with 786-0 renal, 110%; with COLO 205 colon, 127%; in the test on DU-145 prostate it was 104%; with K-562 leukemia it was 103%. Besides, the growth is 98% in the test on MALME-3M melanoma; 94.2% in the test with MDA-MB-231 breast; 115% with RXF 393 renal; 75.3% in the test with SF-268 CNS; 109% in the test with SF-295 CNS; 101% in the test with SF-539 CNS. The growth is 127% in the test on UACC-257 melanoma and 96.2% with M14 melanoma.
Turning to `CNc1ccc(Nc2cccc(C)c2)c2c1C(=O)c1ccccc1C2=O`, the growth is 89.9% in the test with NCI-H23 lung; 93.1% in the test with NCI-H226 lung; 82.1% in the test with NCI-H322M lung; 102% in the test on HOP-62 NSCLC; 87.6% in the test on NCI-H460 lung; 28.9% in the test on HOP-92 NSCLC. Besides, the growth with NCI-H522 lung was 75.9%; in the test on A549/ATCC NSCLC, 97.7%; with 786-0 renal, 100%; in the test with COLO 205 colon, 105%; in the test on DU-145 prostate, 85%; with K-562 leukemia it was 92.7%. Moreover, the growth was 147% in the test on MALME-3M melanoma; 96.1% in the test on MDA-MB-231 breast; 93.4% in the test with RXF 393 renal; 87.5% in the test with SF-268 CNS; 146% in the test on SF-295 CNS; 99% in the test with SF-539 CNS. Further, the growth is 107% in the test on UACC-257 melanoma and 122% in the test on M14 melanoma.
`CNC(=O)c1cc(-n2ccc3cc(NC(=O)c4ccc(N5CCOCC5)c(C(F)(F)F)c4)ccc32)ccn1`: the growth in the test with NCI-H23 lung is 64%; in the test on NCI-H226 lung it was 51.7%; in the test on NCI-H322M lung it was 91.5%; in the test with HOP-62 NSCLC it was 62%; in the test on NCI-H460 lung, 68.4%; with HOP-92 NSCLC it was 60.5%. Also, the growth is 52% in the test with NCI-H522 lung; 46.3% in the test on A549/ATCC NSCLC; 47.8% with 786-0 renal; 42.9% in the test on COLO 205 colon; 76% with DU-145 prostate; 25.5% with K-562 leukemia. Moreover, the growth with MALME-3M melanoma was 73.9%; in the test on MDA-MB-231 breast, 77.7%; in the test on RXF 393 renal it was -2.7% (active); in the test with SF-268 CNS, 88.3%; in the test with SF-295 CNS, -3.1% (active); in the test with SF-539 CNS, 30.6%. Besides, the growth in the test on UACC-257 melanoma is 84.3%; in the test with M14 melanoma, 62.4%.
With `Cc1cc(Cl)ccc1NS(=O)(=O)c1ccc(-c2cnc(C3CC3)o2)cc1`, the growth is 31.1% with NCI-H23 lung; 27.7% in the test with NCI-H226 lung; 50.7% in the test with NCI-H322M lung; 48.5% in the test on HOP-62 NSCLC; 12.2% in the test with NCI-H460 lung; 58.3% in the test with HOP-92 NSCLC. In addition, the growth in the test with NCI-H522 lung is 13.5%; in the test on A549/ATCC NSCLC, 28.4%; in the test with 786-0 renal, 28.6%; in the test on COLO 205 colon, -11% (active); in the test with DU-145 prostate, 21%; in the test on K-562 leukemia, 9.89% (active). In addition, the growth with MALME-3M melanoma was 68%; in the test with MDA-MB-231 breast, 26.2%; in the test with RXF 393 renal, 16.2%; in the test with SF-268 CNS, 47%; with SF-295 CNS, 16.9%; in the test with SF-539 CNS, -19.1% (active). For the same compound, the growth in the test on UACC-257 melanoma was 69.4%; in the test with M14 melanoma, 10.2%.
Take `CN1CCN(c2ccc(-c3ccc4ncc(C#N)c(Nc5ccc(F)c(Cl)c5)c4c3)cn2)CC1`: the growth was 79% in the test on NCI-H23 lung; 84.2% with NCI-H226 lung; 16.8% in the test with NCI-H322M lung; 68.7% with HOP-62 NSCLC; 26.9% with NCI-H460 lung; 57.9% in the test on HOP-92 NSCLC. In addition, the growth with NCI-H522 lung was 39.1%; with A549/ATCC NSCLC, 51.3%; in the test on 786-0 renal, 52.9%; with COLO 205 colon, 57.1%; in the test with DU-145 prostate, 27.5%; in the test on K-562 leukemia, 17.3%. Besides, the growth in the test with MALME-3M melanoma was 27.9%; with MDA-MB-231 breast, 77.2%; in the test with RXF 393 renal it was 27.3%; in the test with SF-268 CNS it was 47.7%; in the test with SF-295 CNS it was 71.5%; in the test with SF-539 CNS, 60.2%. Also, the growth was 34% with UACC-257 melanoma and 30.5% in the test on M14 melanoma.
